Luciferase inh = Photinus pyralis luciferase inhibition; P08659; purified P. pyralis luciferase, luminescence, biochemical; Potency, µM (highest dose often 115 µM), hits mostly inhibitors; actives 2.5% (n = 76,000); further: nearly all actives have a fitted effect of over 65% in size
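Inhibitors were tested against purified firefly luciferase in a biochemical, low-substrate format (both substrates at 10uM) and luminescence measured with a CCD imager.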
NIH3T3 tox = cytotoxic compounds in NIH 3T3 cells. Potency, µM (doses to about 96.7 µM), without a hit: at the highest dose activity change, negative = cytotoxicity, usual class: inhibitors. actives 4.3% (n = 94,000). NIH 3T3 viability, CellTiter-Glo ATP luminescence, 48-72 h; further: nearly all actives have a fitted effect of over 55% in size
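Mouse fibroblast NIH 3T3 cells, 400 per well, received compound via pintool and were incubated for 48 or 72 hr prior to CellTiter-Glo ATP luminescence measurement.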
NPR1 antag = antagonists of human natriuretic peptide receptor Npr1; P16066; HEK293 hNpr1 GloSensor cGMP, ANP-stimulated luminescence; Potency, µM (titrated, usually from 46.3 µM), without a hit: at the top dose activity change, negative = inhibition, most hits filed as inhibitors; actives 1.6% (n = 76,000); calls by dose curve; further: nearly all actives have a fitted effect of over 60% in size
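HEK293 cells stably expressing human Npr1 and cGMP GloSensor pGS-40F, loaded 2 h with 2% GloSensor reagent, given compound 30 min at room temperature. Luminescence read before and 20 min after 0.1 nM hNppA.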
GPT2 inh = inhibitors of human GPT2 alanine aminotransferase; Q8TD30; Recombinant GPT2, coupled pyruvate oxidase/HRP Amplex Red fluorescence; Potency, µM (series often up to 57.7 µM), for inactives: top-dose activity change, negative = inhibition, actives largely listed as inhibitors; actives 0.25% (n = 100,000); further: nearly all actives have a fitted effect of over 60% in size
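Fluorescence read-out: pyruvate from GPT2 turnover coupled to pyruvate oxidase, HRP and Amplex Red (0.2mM ThPP, 0.2U/mL PO and HRP, 50uM Amplex final). Substrates 250uM a-KG, 2mM L-alanine; enzyme 10ng/uL; 30 min RT.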
HEK293 tox = HEK 293 cell cytotoxicity; HEK 293 viability, ATP luminescence (CellTiter-Glo), 48-72 h; Potency, µM (titrated, usually from 115 µM), for the others: at the highest dose activity change, negative = cytotoxicity, usual class: inhibitors; actives 6.6% (n = 94,000); further: nearly all actives have a fitted effect of over 60% in size
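Pintool-delivered compounds were incubated with HEK 293 cells (250 cells/well) at 37 degree Celsius for 48 or 72 hr. ATP-dependent luminescence (CellTiter-Glo) then reported remaining viable cells.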
Active calls of the source: *; [ ] = remark or other dose. The list is not random: actives were taken first. Their share in the collection is about 10%. Unless noted, the call rests on the fitted dose curve; in most records, active means well fitted curve in the direction sought with a large enough effect; inconclusive means small, poorly fitted or top-dose-only effect, or another doubt; inactive means no such curve, though single readings can be large; an effect the other way counts as inactive or inconclusive. On the % scale 0 is the no-effect control and ±100 the full control effect; potency means the concentration at half of the fitted maximal effect.

For COc1ccccc1-c1cc([C@H]2CN3CC[C@H]2C[C@@H]3COC(=O)Nc2ccccc2)n(C)n1 the results were Luciferase inh inactive, NIH3T3 tox inconclusive, NPR1 antag -2%, GPT2 inh inactive and HEK293 tox inconclusive.
`COCC(=O)N1[C@H]2CC[C@@H]1c1cnc(-c3ccc(F)cc3)nc1C2` gave Luciferase inh inactive, NIH3T3 tox -13%, NPR1 antag 1%, GPT2 inh inactive and HEK293 tox inconclusive.
CCNC(=O)NC[C@H]1C[C@@H]2CCN1C[C@@H]2c1cc(-c2ccc(N(C)C)cc2)nc(C)n1 was read as Luciferase inh inactive, NIH3T3 tox 100µM*, NPR1 antag 7%[70.6 µM], GPT2 inh inactive and HEK293 tox 100µM*.
`CCOC(=O)[C@H]1CN(C(=O)OCc2ccccc2)[C@]2(C)C(=O)N(CC3CC3)c3ccccc3[C@H]12` gave NIH3T3 tox inconclusive, GPT2 inh 5%[27.3 µM] and HEK293 tox 35µM*.
`Cn1nc(-c2ccc3ccccc3c2)cc1[C@H]1CN2CC[C@H]1C[C@@H]2COC(=O)Nc1cccc(C(F)(F)F)c1` gave Luciferase inh inactive, NIH3T3 tox inconclusive, NPR1 antag 4%, GPT2 inh inactive and HEK293 tox 79µM*.
`CC[C@H]1CN2CC[C@H]1C[C@@H]2COC(=O)Nc1ccc(C(C)(C)C)cc1` gave Luciferase inh inconclusive, NIH3T3 tox 40µM*, NPR1 antag 6%[70.6 µM], GPT2 inh inactive and HEK293 tox 40µM*.
Screening CSc1cccc(NC(=O)NC[C@H]2C[C@@H]3CCN2C[C@@H]3CN2CCC(Cc3ccccc3)CC2)c1 returned Luciferase inh inactive, NIH3T3 tox 25µM*, NPR1 antag 3%, GPT2 inh 1% and HEK293 tox inconclusive.
`COc1ccc(CNC[C@H]2C[C@@H]3CCN2C[C@@H]3c2cc(-c3cccs3)nn2C)cc1` gave Luciferase inh inactive, NIH3T3 tox inconclusive, NPR1 antag 1%[70.6 µM], GPT2 inh -3%[88.5 µM] and HEK293 tox 45µM*.
For Cc1nc(-c2ccccc2)cc([C@H]2CN3CC[C@H]2C[C@@H]3CN(Cc2ccco2)Cc2ccco2)n1 the results were Luciferase inh inactive, NIH3T3 tox 22µM*, NPR1 antag -16%, GPT2 inh 3% and HEK293 tox inconclusive.
O=C(Nc1ccc(=O)n2c1[C@@H]1C[C@@H](CN(C(=O)c3ccc(F)cc3)C1)C2)C1CCCCC1 was read as Luciferase inh inactive, NIH3T3 tox -14%, NPR1 antag -9%, GPT2 inh -17% and HEK293 tox -15%.
For CN(N=O)c1ccc(O)c(O)c1 the results were GPT2 inh 3.2µM*.
`COc1ccc(C(=O)NC[C@H]2C[C@@H]3CCN2C[C@@H]3c2cc(-c3ccc(N(C)C)cc3)nc(C)n2)cc1` gave Luciferase inh inactive, NIH3T3 tox 40µM*, NPR1 antag -6%, GPT2 inh inactive and HEK293 tox 25µM*.
For FC(F)(F)CN1C2CCC1CN(c1ncc(Br)cn1)C2 the results were NIH3T3 tox inactive, GPT2 inh 5% and HEK293 tox inactive.
Screening Cc1nc(-c2ccco2)cc([C@H]2CN3CC[C@H]2C[C@@H]3CNC(=O)Nc2ccccc2)n1 returned Luciferase inh inactive, NIH3T3 tox inconclusive, NPR1 antag -11%[70.6 µM], GPT2 inh -11%[88.5 µM] and HEK293 tox 89µM*.
`COc1ccc(C(=O)N2CCC3(CC2)c2nccn2-c2ccccc2CN3C)cc1` gave Luciferase inh inactive, NIH3T3 tox inactive, NPR1 antag 2%, GPT2 inh inactive and HEK293 tox -3%.
`COc1ccc(C(=O)c2c(C)n(CCN3CCOCC3)c3cc(I)ccc23)cc1` gave GPT2 inh inactive.
Screening O=C1NC2(CCCN(Cc3ccncc3)C2)COc2ccccc21 (configuration not stated) returned Luciferase inh inactive, NIH3T3 tox 32µM*, NPR1 antag -18%[70.6 µM], GPT2 inh -11%[88.5 µM] and HEK293 tox 71µM*.
Cc1nc(-c2ccccc2Br)cc([C@H]2CN3CC[C@H]2C[C@@H]3CNC(=O)c2cccs2)n1 was read as Luciferase inh inactive, NIH3T3 tox inconclusive, NPR1 antag -7%, GPT2 inh inactive and HEK293 tox 79µM*.
For CCNC(=O)NC[C@H]1C[C@@H]2CCN1C[C@@H]2c1cc(-c2ccc(F)cc2)nn1C the results were Luciferase inh inactive, NIH3T3 tox -14%[174 µM], NPR1 antag -5%[70.6 µM], GPT2 inh -7%[88.5 µM] and HEK293 tox -11%[172 µM].
Screening O=C(Cc1ccc(Cl)cc1)N1CCN(C2CCN(Cc3ccccn3)C2=O)CC1 (configuration not stated) returned Luciferase inh inactive, NIH3T3 tox -17%, NPR1 antag 2%, GPT2 inh 3% and HEK293 tox -13%.
Screening COc1ccc(C(=O)N2[C@H]3CC[C@@H]2c2cnc(C)nc2C3)cc1F returned Luciferase inh inactive, NIH3T3 tox -15%, NPR1 antag 2%, GPT2 inh inactive and HEK293 tox -11%.
`Nc1cncc(-c2ccc(CN3CCCC3)cn2)c1` gave Luciferase inh inactive, NIH3T3 tox inactive, NPR1 antag 4%, GPT2 inh inconclusive and HEK293 tox inactive.
CCOC(=O)[C@H]1CN(C(=O)NC2CCCC2)[C@]2(C)C(=O)N(CC3CC3)c3ccccc3[C@H]12 was read as NIH3T3 tox inconclusive, GPT2 inh inactive and HEK293 tox 32µM*.
CCc1cnc(N2CCC3(CC2)C(=O)Nc2cc(OCc4ccccc4)c(OC)cc23)nc1 was read as Luciferase inh inactive, NIH3T3 tox inconclusive, NPR1 antag -1%, GPT2 inh inconclusive and HEK293 tox inconclusive.
CC(C)(O)c1cn(C[C@H]2CC3CCN2C[C@@H]3C(=O)NC2CCCCC2)nn1 (some centres not stated) was read as Luciferase inh inactive, NIH3T3 tox inactive, NPR1 antag -2%[70.6 µM], GPT2 inh 0%[88.5 µM] and HEK293 tox -5%[172 µM].
Cc1nc(-c2cccs2)cc([C@H]2CN3CC[C@H]2C[C@@H]3CNS(=O)(=O)c2ccccc2)n1 was read as Luciferase inh inactive, NIH3T3 tox 20µM*, NPR1 antag -8%, GPT2 inh -26% and HEK293 tox 28µM*.

Screening results from PubChem BioAssay.
